Shown are actives, neighbours in structure and some others; about 7.2% of the full set was active somewhere.
NIH3T3 tox – NIH 3T3 cell cytotoxicity | NIH 3T3 viability, CellTiter-Glo ATP luminescence, 48-72 h | Potency, µM (highest dose often 96.7 µM), without a hit: at the highest dose activity change, negative = cytotoxicity, usual class: inhibitors | actives 4.3% (n = 94,000); note: % is set by controls: 0 for no effect and ±100 for the full control effect; nearly all actives have a fitted effect of over 55% in size
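Cytotoxicity is measured as loss of cellular ATP: NIH 3T3 cells (400/well) are exposed to compound for 48 or 72 hr at 37 °C, then CellTiter-Glo luminescence is imaged after 10 min at room temperature.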
HEK cytotox – cytotoxic compounds in HEK 293 cells; HEK 293 viability, ATP luminescence (CellTiter-Glo), 48-72 h; Potency, µM (titrated, usually from 115 µM), inactives show top-dose activity change, negative = cytotoxicity, most hits filed as inhibitors; actives 6.6% (n = 94,000); AID 1345083; note: % is set by controls: 0 for no effect and ±100 for the full control effect; nearly all actives have a fitted effect of over 60% in size
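HEK 293 cells seeded at 250 cells/well were exposed to compound for 48 or 72 hr at 37 degree Celsius. Viability taken as ATP content by CellTiter-Glo luminescence.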
SNCA expr inh – reduces expression of the alpha-synuclein gene; HEK-293 SNCA-luciferase knock-in, luminescence, 24 h; Potency, µM (doses to about 57.2 µM), inactives show top-dose activity change, negative = inhibition, usual class: inhibitors; actives 0.17% (n = 140,000); AID 1671194;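 note: plate controls were DMSO cells for no effect and cell-free wells for full effect; nearly all actives have a fitted effect of over 45% in size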
NPR1 antag – antagonists of human natriuretic peptide receptor Npr1. P16066. HEK293 hNpr1 GloSensor cGMP, ANP-stimulated luminescence. Potency, µM (series often up to 46.3 µM), for inactives: top-dose activity change, negative = inhibition, actives largely listed as inhibitors. actives 1.6% (n = 76,000). AID 1347048; calls by dose curve; note: % is set by controls: 0 for no effect and ±100 for the full control effect; nearly all actives have a fitted effect of over 60% in size
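Compound pre-incubated 30 min at room temperature on GloSensor-loaded HEK293 cells stably carrying hNpr1 and the pGS-40F cGMP biosensor. Stimulation uses hNppA at 0.1 nM final; luminescence is taken at baseline and 20 min post-agonist.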
FLuc inh – Photinus pyralis luciferase inhibition; P08659; purified P. pyralis luciferase, luminescence, biochemical; Potency, µM (highest dose often 115 µM), hits mostly inhibitors; actives 2.5% (n = 76,000); note: % is set by controls: 0 for no effect and ±100 for the full control effect; nearly all actives have a fitted effect of over 65% in size
Target sequence (P08659 whole entry, looked up): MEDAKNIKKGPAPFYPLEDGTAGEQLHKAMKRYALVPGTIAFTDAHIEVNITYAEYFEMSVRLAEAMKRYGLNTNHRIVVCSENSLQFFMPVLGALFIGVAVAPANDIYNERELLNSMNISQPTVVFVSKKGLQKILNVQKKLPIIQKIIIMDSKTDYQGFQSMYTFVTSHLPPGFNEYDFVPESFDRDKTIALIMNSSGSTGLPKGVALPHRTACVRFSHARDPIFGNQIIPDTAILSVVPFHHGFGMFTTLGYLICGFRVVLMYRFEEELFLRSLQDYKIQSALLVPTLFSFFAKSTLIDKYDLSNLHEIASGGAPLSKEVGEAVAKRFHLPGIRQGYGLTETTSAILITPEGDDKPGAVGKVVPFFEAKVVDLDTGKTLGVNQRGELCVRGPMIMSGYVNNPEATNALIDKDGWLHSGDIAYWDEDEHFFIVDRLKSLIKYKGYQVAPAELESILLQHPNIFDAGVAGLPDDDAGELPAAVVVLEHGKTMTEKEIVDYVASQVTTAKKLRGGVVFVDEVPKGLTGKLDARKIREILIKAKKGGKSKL
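Luminescence read by CCD imaging after purified firefly luciferase (10nM final) was added to substrate buffer holding 10uM D-luciferin and 10uM ATP, pH 7.5, pre-dosed with compound.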
HEK293 viab – counter-screen for SNCA expression inhibitors: cell viability | HEK-293-SNCA-luc viability, GF-AFC fluorescence, 24 h | Potency, µM (series often up to 57.1 µM), without a hit: at the top dose activity change, negative = cytotoxicity, hits mostly cytotoxic | actives 0.12% (n = 150,000);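 note: 0% = DMSO-treated cells and -100% = medium-only wells without cells; nearly all actives have a fitted effect of over 30% in size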
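Cytotoxicity counterscreen: after 24 h compound treatment of genome-edited SNCA-luciferase HEK-293 cells, live-cell protease substrate GF-AFC read by fluorescence after 30 min; activity scaled between DMSO (0%) and medium-only (-100%), curves Hill-fitted.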
NPR1 antag cnf – hNpr1 antagonism, confirmation assay; shares compounds with NPR1 antag; HEK293 hNpr1 cGMP GloSensor luminescence, ANP-stimulated; Potency, µM (series often up to 57.6 µM), inactives show top-dose activity change, negative = inhibition, most hits filed as inhibitors; actives 76% (n = 1,400); AID 1347044; calls by dose curve; note: nearly all actives have a fitted effect of over 70% in size
NPR2 antag – antagonizes human Npr2, subtype selectivity check. shares compounds with NPR1 antag. HEK293 hNpr2 GloSensor cGMP luminescence, CNP-stimulated. Potency, µM (series often up to 57.6 µM), without a hit: top-dose activity change, negative = inhibition, hits mostly inhibitors. actives 67% (n = 1,400); calls by dose curve; note: nearly all actives have a fitted effect of over 70% in size
FLuc counter – FLuc enzyme inhibition, Npr1 counter-screen; shares compounds with NPR1 antag; purified FLuc enzyme, luminescence, Km substrate; Potency, µM (titrated, usually from 57.6 µM), without a hit: at the top dose activity change, negative = inhibition, hits mostly inhibitors; actives 0.7% (n = 1,400); AID 1347047; note: series mostly up to about 58 µM; 0% is about no effect
GloSensor ctrl – counter-screen for Npr1 antagonists: GloSensor control cell line | shares compounds with NPR1 antag | HEK293 GloSensor cGMP, SNP-stimulated, luminescence | Potency, µM (doses to about 57.6 µM), for the others: at the top dose activity change, negative = inhibition, actives largely listed as inhibitors | actives 69% (n = 1,400) | AID 1347051; calls by dose curve; note: % is set by controls: 0 for no effect and ±100 for the full control effect; nearly all actives have a fitted effect of over 70% in size
An asterisk follows results filed as active; i = inactive; ? = inconclusive; · = not tested or not shown; [ ] = dose if it differs, or a comment. Unless noted, calls come from the whole dose curve; as a rule, active = well fitted curve in the direction sought with a large enough effect; inconclusive = small, poorly fitted or top-dose-only effect, or another doubt; inactive = no such curve, though single readings can be large; an effect the other way counts as inactive or inconclusive. Potency is the fitted concentration of half-maximal effect.

SMILES	NIH3T3 tox	HEK cytotox	SNCA expr inh	NPR1 antag	FLuc inh	HEK293 viab	NPR1 antag cnf	NPR2 antag	FLuc counter	GloSensor ctrl
O=C(NC1CCNCC1)c1cc(C2CC2)nc2onc(C3CCNC3)c12 (configuration not stated)	-14.6%	-7.7%	-25.0%	·	·	6.8%	·	·	·	·
Cc1c(C(=O)N2CCC3(CC2)Nc2ccccc2NC3=O)cnc2ccnn12	-16.4%	-19.7%	-8.6%	4.2%	i	2.4%	·	·	·	·
COc1ccc([S+](=O)([O-])N2CCC3(CC2)OCCN(c2ccc(F)cc2)C3=O)cc1	?	?	-1.6%[87.6 µM]	?	i	-0.7%[87.6 µM]	31.4µM*	?	-1.6%[86.2 µM]	31.4µM*
Cc1ccccc1S(=O)(=O)N1CCCC(CCC(=O)Nc2ccc(F)cc2F)C1 (configuration not stated)	?	?	?	·	·	-16.2%	·	·	·	·
CC(C)(C)C(=O)N[C@H]1CO[C@H]2[C@@H]1OC[C@@H]2Nc1nccc(-c2ccc(-c3ccccc3)cc2)n1	-29.8%	?	-2.0%	?	i	13.0%	21.7µM*	?	-0.9%	21.7µM*
c1ccc(-c2nc(CC3CCNC3)no2)cc1 (configuration not stated)	-15.1%	-16.5%	11.4%	-2.5%	i	6.8%	·	·	·	·
COC1C=C([C@@H]2CC=C3[C@@]4(C)C(CC[C@]32C)[C@@]2(C)C=CC(=O)C(C)(C)C2C[C@H]4OC(C)=O)C(=O)O1 (some centres not stated)	·	·	·	·	·	-20.8%[23.9 µM]	·	·	·	·
FC(F)(F)c1ccc(N2C3CCC2CN(Cc2cccs2)C3)cc1	?	?	-13.8%	·	·	-2.6%	24.1µM*	21.5µM*	0.8%	17.1µM*
COc1ccc(CC(=O)N2CCc3cn(C)c4cccc(c34)C2)cc1	?	?	5.5%	3.9%	i	-8.7%	·	·	·	·
CCN1C(=O)C2(CCN(S(=O)(=O)c3c(C)nn(C)c3C)CC2)c2ccccc21	-9.8%	?	7.1%	3.3%	i	6.7%	·	·	·	·
COc1cccc(N2CCN(c3nc(C(=O)NCc4ccccc4F)cs3)CC2)c1	?	44.7µM*	-25.3%	12.6µM*	i	-19.3%	27.3µM*	?	-2.8%	?
CCN(CC)c1cc(CCC(=O)NCCOC)ccn1	-10.7%	-4.6%	29.6%	9.6%	i	12.8%	·	·	·	·
N[C@H]1CCN2C(=O)c3cc(-c4ccc5c(c4)OCO5)ccc3NC(=O)[C@H]12	?	-3.5%[172 µM]	8.0%[87.6 µM]	1.5%[70.6 µM]	i	-12.8%[87.6 µM]	·	·	·	·
COc1ccc(NC2=N[C@H]3[C@@H](O)[C@H](O)C[C@H](C(=O)NCc4ccccc4OC)[C@H]3S2)cc1	0.3%	i	-14.8%	0.0%	i	-0.7%	·	·	·	·
Cc1noc2c(-c3cn[nH]c3)cc(-c3cccc(C(F)(F)F)c3)nc12	25.1µM*	35.5µM*	?	?	i	?	?	-29.0%[86.2 µM]	-7.5%[86.2 µM]	-16.2%[86.2 µM]
COc1ccc(-c2c(C(=O)Nc3ccc(C)cc3)nc3sccn23)cc1	-8.4%	?	-1.7%	·	·	1.9%	·	·	·	·
CN(C)C[C@H]1O[C@H](Cc2cc(-c3cccc(O)c3)on2)CC[C@@H]1O	-8.9%[174 µM]	-28.9%[172 µM]	-25.2%[87.6 µM]	28.2µM*	i	5.8%[87.6 µM]	?	-18.9%[86.2 µM]	-15.8%[86.2 µM]	?
COc1ccc(CC(=O)N2CCN(C(=O)c3cccc(-c4ccccc4OC)c3)CC2)cc1	?	?	-4.9%	·	·	6.2%[12.5 µM]	·	·	·	·
CCc1n[nH]c(CC2CCN(C(=O)Cc3cccc(F)c3)CC2)n1	-0.2%	-20.3%	-22.2%	1.4%	i	1.4%	·	·	·	·
O=C1CCN(C(=O)[C@@H]2CCCN2C(=O)Nc2ccc3c(c2)OCCO3)CCCCCCN1	-11.0%	i	0.4%	2.8%	i	-17.6%	·	·	·	·
O=C(CCC1CCN(C(=O)c2cc(C3CC3)[nH]n2)CC1)N1CCC(Cc2ccccc2)CC1	?	?	-0.1%	12.6µM*	i	-4.0%	24.3µM*	21.7µM*	-18.0%	19.3µM*
Cc1nn2c(c1-c1ccccc1[S+](C)(=O)[O-])N(CCC(C)C)CCC2	?	?	3.16µM*	11.2µM*	i	?	3.14µM*	8.86µM*	0.1%[86.2 µM]	3.14µM*
O=C1NN=C(c2cccnc2)C12CCN([S+](=O)([O-])c1cccc(C(F)(F)F)c1)CC2	?	?	10.1%	?	i	-5.2%	21.7µM*	21.7µM*	1.7%	24.3µM*
COCCNc1ccc(-c2noc([C@@H]3CCCN3Cc3ccccc3F)n2)cn1	-14.9%[138 µM]	?	-7.4%[87.6 µM]	7.2%[70.6 µM]	i	-4.1%[87.6 µM]	·	·	·	·
CC(=O)Nc1ccccc1-c1c(C)nn2c1N(CCC(C)C)CCC2	?	?	?	-26.7%[70.6 µM]	i	-15.2%[87.6 µM]	·	·	·	·
SMILES	NIH3T3 tox	HEK cytotox	SNCA expr inh	NPR1 antag	FLuc inh	HEK293 viab	NPR1 antag cnf	NPR2 antag	FLuc counter	GloSensor ctrl
O=C1Nc2ccccc2OCC12CCN(Cc1ccc(C(F)(F)F)cc1)CC2	-30.4%	?	-23.6%	11.2µM*	i	-16.3%	24.3µM*	24.3µM*	-2.2%	24.3µM*
O=C(Nc1cccc2ccccc12)O[C@@H]1CO[C@H]2[C@@H]1OC[C@@H]2Nc1nccc(-c2cccc(F)c2)n1	?	39.8µM*	?	-22.3%	i	-4.1%	?	?	5.8%	-27.4%
Cc1ccc(Nc2ccnc(N3CCCN(C(=O)N(C)C)C3)n2)cc1	?	?	44.9%[87.6 µM]	·	·	-5.5%[12.5 µM]	·	·	·	·
O=C(Nc1ccc(Oc2ccccc2)cc1)c1cc2n(n1)CC(c1ccc(Cl)cc1)OC2 (configuration not stated)	-27.7%	?	?	3.55µM*	i	8.8%	3.85µM*	4.85µM*	2.2%	3.85µM*
COc1ccc(C(=O)N2CCC[C@H]2c2nc(-c3ccccc3Cl)no2)cc1OC	-16.1%	?	71.5%	-8.7%	i	-8.2%	·	·	·	·
O=C(c1ccc2c(c1)OCO2)N1CCc2nc(C3CC3)nc(-c3ccc(Cl)cc3)c2C1	-10.2%	-19.1%	-17.1%	·	·	?	·	·	·	·

Screening results (PubChem)
